# Screens as filed in PubChem BioAssay.
# Only some compounds are listed: those with a hit (about 3.5% of all), similar ones and a draw of the others.
# TEAD-YAP inh – TEAD-YAP interaction inhibition; HEK-TIYL cells, TEAD-Gal4/YAP UAS-luciferase luminescence; AID 1259422; 640,000 tested, 1.4% active; inhibition, % at 9.12 µM; in the data active = inhibition above about 32%;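 note: 0% = median of test compound wells and 100% = reference inhibitor wells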
# GPR151 activ – activates the human receptor GPR151. AID 1508602. Q8TDV0. PathHunter beta-arrestin GPR151 cells, luminescence. 650,000 tested, 1% active. activation, % at 11.2 µM; in the data active = activation above about 4.9%;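 note: 0% = median of compound wells and 100% = cells with positive control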
# FBW7 act – human FBW7 E3 ligase activation, primary screen | Q969H0 | AlphaScreen FBW7–phospho-cyclin E peptide binding, activator screen | normalized activity (activation), % at 26.1 µM | 650,000 tested, 0.13% active; in the data active = normalized activity above about 1.9%;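 note: purified mutant Fbw7 with reduced substrate affinity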
# MITF inh – human MITF inhibition, primary screen; 650,000 tested, 0.91% active; inhibition, % at 2.6 µM; AlphaScreen MITF homodimerization, bead proximity signal; O75030; AID 1259374; in the data active = inhibition above about 50%;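 note: 0% = vehicle wells with protein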
# Target sequence (O75030 whole entry, looked up): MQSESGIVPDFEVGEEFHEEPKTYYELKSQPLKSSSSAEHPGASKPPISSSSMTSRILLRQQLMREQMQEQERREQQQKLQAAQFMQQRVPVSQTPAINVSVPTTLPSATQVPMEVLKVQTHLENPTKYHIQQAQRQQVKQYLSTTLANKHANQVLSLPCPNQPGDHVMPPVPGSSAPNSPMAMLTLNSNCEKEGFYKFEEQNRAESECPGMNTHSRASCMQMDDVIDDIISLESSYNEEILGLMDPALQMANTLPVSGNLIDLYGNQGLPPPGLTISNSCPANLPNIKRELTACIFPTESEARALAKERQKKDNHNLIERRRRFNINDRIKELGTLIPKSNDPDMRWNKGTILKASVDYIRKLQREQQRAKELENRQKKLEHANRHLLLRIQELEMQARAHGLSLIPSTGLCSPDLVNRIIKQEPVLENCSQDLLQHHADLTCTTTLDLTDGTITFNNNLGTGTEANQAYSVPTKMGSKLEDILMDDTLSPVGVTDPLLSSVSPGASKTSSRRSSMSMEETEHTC
# * = called active by the depositor.
SMILES,TEAD-YAP inh,GPR151 activ,FBW7 act,MITF inh
CCN(CC)c1nc2cc(OC)ccc2cc1C#N,23,-1,2.3*,-17
COc1ccc(-c2cc(NC(=NCc3ccco3)SC)n[nH]2)c(OC)c1,24,0,1,10
CNS(=O)(=O)c1ccccc1Nc1cc(Nc2cc(-c3cncnc3)nc(C)n2)ncc1C(F)(F)F,68*,2,0,3
CCOc1c(Cl)cc(C(=O)OCC(=O)N2c3ccccc3NC(=O)C2(C)C)cc1OC,32*,-1,0,14
O=C1NC(=S)N(Cc2ccco2)C(=O)/C1=C\N1CCOCC1,-6,-1,0,75*
CCCc1oc2ccc(NS(=O)(=O)c3ccc(C)cc3)cc2c1C(=O)OCC,57*,0,0,17
Cc1n[nH]c(=O)nc1N/N=C/c1ccccc1Cl,-3,-7,0,-1
CC(NC(=O)CCl)C1COc2ccccc2O1 (stereo unspecified),37*,0,0,1
O=C(C[n+]1cccc2ccccc21)c1ccccc1,-7,-3,0,11
CCN1/C(=C/c2ccc3cc(OC)ccc3[n+]2CC)Sc2ccc(Cl)cc21,77*,0,0,2
O=C1CCCN1CCCNc1nc(NC2CCN(Cc3ccccc3)CC2)nc2c1ncn2-c1ccsc1,36*,0,0,-5
Cc1cc(=O)oc2c1ccc1oc(Nc3ccccc3)cc12,7,0,0,21
N/C(=N\c1nc(C(F)(F)F)cc(=O)[nH]1)Nc1ccc(I)cc1,45*,-1,0,-6
CCOc1ccc(C(=O)NCCSc2c(C)[nH]c3ccccc23)cc1,-4,1,0,-3
O=c1sc2ccccc2n1Cc1nnc(SC2CCCC2)n1CCc1ccccc1,0,-2,1,11
CN(Cc1cc(Cl)c2cccnc2c1O)C1CCCCC1,83*,3,-1,37
CC(=O)c1ccc(Sc2nnnn2-c2ccccc2)c([N+](=O)[O-])c1,33*,-2,0,4
COCc1oc2ccc(NS(=O)(=O)c3ccc(C)cc3)cc2c1C(=O)OC,55*,-1,0,-7
Cc1n[nH]c(=O)nc1N/N=C/c1ccc(O)cc1,4,-8,0,9
CCc1ccc(C2=CC(c3cc(OC)c(OC)c(OC)c3)n3nnnc3N2)cc1 (stereo unspecified),56*,1,0,6
Cc1cc(N2CCCCC2)nc2ccc(NC(=O)c3cc(=O)c4ccccc4o3)cc12,-5,-1,0,-17
COc1ccc(C(=O)Nc2noc3ccccc23)c(OC)c1,88*,-10,0,-4
CCOC(=O)c1nnn(C(CC)C(=O)Nc2cccc(C(F)(F)F)c2)c1C(=O)OCC (stereo unspecified),1,0,0,-5
N#CC1=C2SCC(O)(c3ccccc3)N2C(=O)CC1c1ccccc1F (stereo unspecified),26,0,0,1
O=c1c2c(-c3ccccc3)csc2ncn1/N=C/c1ccc(O)c(O)c1O,11,-1,0,62*
SMILES,TEAD-YAP inh,GPR151 activ,FBW7 act,MITF inh
CC1=NN(c2ccc(Cl)c(C(=O)O)c2)C(=O)/C1=C/c1cc2c(cc1Br)OCO2,8,1,-1,22
COc1ccc(-c2nnc3ccc(SCc4ccc(F)cc4)nn23)cc1OC,4,4,0,-9
COc1ccc2c(c1)OCC(Cc1ccc(OC)c(O)c1)C2=O (stereo unspecified),50*,3,0,1
CC(O)(C#Cc1ccccc1)c1ccccc1 (stereo unspecified),-2,0,0,-9
Nc1nc(NCCOc2ccccc2)cc(-c2ccc(N3CCOCC3)nc2)n1,-29,-3,0,-12
O=C(/C=C\c1ccc([N+](=O)[O-])cc1)Nc1nnc(-c2ccccc2)o1,-6,0,0,0
O=C(O)CNC(=O)CC1S/C(=N/N=C/c2ccccc2O)NC1=O (stereo unspecified),2,4,0,5
CCCCc1ccc(NS(=O)(=O)c2c[nH]c(=O)[nH]c2=O)cc1,-1,-1,0,13
CCOC(=O)N1CCc2c(sc(NC(=O)c3ccc(N(C)C)cc3)c2C#N)C1,49*,-1,0,2
CC(=O)Nc1ccc2nc(SCC(=O)NCc3ccccc3)sc2c1,38*,-2,0,19
Cc1ccc(-n2cc(CN3CCN4C(=O)[C@@H]5CCCN5C(=O)[C@H]4C3)cn2)cc1,1,-1,0,5
COC(=O)CN1C(=O)S/C(=C/C=C/c2ccccc2[N+](=O)[O-])C1=O,4,-1,0,17
OC1CCC(Nc2nc(NC3CCN(Cc4ccccc4)CC3)c3ncn(Cc4ccc(C(F)(F)F)cc4)c3n2)CC1 (stereo unspecified),49*,3,0,2
N=C1c2ccccc2C(=O)C1c1ccccc1 (stereo unspecified),-33,0,0,65*
OCC1CCCN1c1nc(NCc2ccccc2)c2ncn(Cc3ccc(C(F)(F)F)cc3)c2n1 (stereo unspecified),10,-1,0,10
COc1cc(Nc2cc(C)nc(N3CCc4ccccc4C3)n2)cc(OC)c1OC,3,2,0,5
O=C1c2ccccc2C(=O)N1N1C(=O)c2ccc(-c3nc4ccccc4c(=O)o3)cc2C1=O,-2,1,0,-2
COc1cc(NS(=O)(=O)c2ccc3c(c2)Cc2ccccc2-3)cc(OC)c1OC,42*,5,0,9
Cc1cc(CN2CCC(Oc3ccc(C(=O)NCc4ccncc4)cc3)CC2)oc1C,33*,0,0,-13
CCN1/C(=C2/N=C(c3ccccc3)OC2=O)C=Cc2ccccc21,10,1,0,9
Cc1cc(/C=N/NC(N)=S)c(O)c(/C=N/NC(N)=S)c1,0,0,-1,82*
COc1cc(/C=N/Nc2ncnc(N)c2[N+](=O)[O-])ccc1O,34*,-10,-1,10
COc1ccc(N/C=C(\C#N)C(N)=S)cc1OC,38*,0,0,10
COc1ccccc1NC(=O)Cn1cnc2sc(C(=O)NC3CCCC(C)C3C)c(C)c2c1=O (stereo unspecified),-10,-1,2.0*,12
CC(=O)c1cccc(NC(=O)CSC2N=c3ccc([N+](=O)[O-])cc3=N2)c1 (stereo unspecified),-1,0,0,71*
COc1cc(C2C(C(N)=O)=C(C)Nc3nc(CCCO)nn32)ccc1OCc1ccccc1 (stereo unspecified),1,1,0,13
CC(C)(C)c1ccc(/C=C2\N=C(c3ccccc3Cl)OC2=O)cc1,7,1,0,11
CC(C)OCCCNC(=O)c1cc(-c2cccs2)nc2ccccc12,36*,0,0,-1
c1ccc(Cn2nnnc2-c2ccc(Nc3nccc(-c4cccc(N5CCOCC5)c4)n3)cc2)cc1,0,-1,2.0*,19
